Measurements as given in PubChem BioAssay AID2551 (National Center for Advancing Translational Sciences (NCATS), 2010).
The whole screen tested about 310,000 compounds, of which about 17,000 (5.5%) were called active. Not shown: some 11% with an inconclusive outcome. Calls follow the shape of the dose curve; as a rule, active = well fitted inhibition curve with a large enough effect; inconclusive = small, poorly fitted or top-dose-only effect, or effect the other way; inactive = no such curve, though single readings can be large or run the other way. The list comes from a sample in which actives are over-represented; it also holds similar structures and randomly drawn compounds.

Each compound was assayed against Nuclear receptor ROR-gamma (Mus musculus) (UniProt P51450) (assay: qHTS for inhibitors of ROR gamma transcriptional activity). Details: Drosophila S2 Gal4-RORgamma UAS-luciferase reporter, 20 h; series mostly up to 53.6 µM; activity change, negative = inhibition: at the top concentration.
Sequence of Nuclear receptor ROR-gamma (Mus musculus) (P51450 whole entry, looked up, the tested form may be a part): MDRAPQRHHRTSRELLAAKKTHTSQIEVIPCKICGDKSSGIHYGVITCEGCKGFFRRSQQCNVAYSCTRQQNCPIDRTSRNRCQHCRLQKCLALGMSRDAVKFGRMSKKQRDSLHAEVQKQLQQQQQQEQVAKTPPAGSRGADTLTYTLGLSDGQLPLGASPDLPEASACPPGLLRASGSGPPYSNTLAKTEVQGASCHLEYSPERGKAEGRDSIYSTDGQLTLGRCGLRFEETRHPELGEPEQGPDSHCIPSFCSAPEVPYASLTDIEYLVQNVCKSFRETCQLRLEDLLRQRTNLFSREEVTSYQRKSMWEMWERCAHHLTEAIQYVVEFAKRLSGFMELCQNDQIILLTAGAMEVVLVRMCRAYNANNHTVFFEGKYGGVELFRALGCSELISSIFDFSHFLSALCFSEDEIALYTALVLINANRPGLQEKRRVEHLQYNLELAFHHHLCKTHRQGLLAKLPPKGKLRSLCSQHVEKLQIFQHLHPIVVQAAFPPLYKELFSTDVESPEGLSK
In short: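 A Gal4/UAS one-hybrid system in insect cells: metallothionein-promoter Gal4–ROR gamma fusion plus Photinus luciferase reporter. Copper sulfate 700 uM final, 20 hr ambient incubation, luminescent detection after 10 min with reagent.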
% is scaled to controls: 0 for no effect and ±100 for the full control effect; potency is read from the fitted curve at half-maximal effect.
Also: nearly all actives have a fitted effect of over 60% in size.

Activity change, negative = inhibition, inactive:
CSc1ccc(/C=N\NC(=O)COc2ccc(Cl)cc2Br)cc1 -30.3%
CC(OC(=O)c1ccc2noc(-c3ccccc3)c2c1)C(N)=O (stereo not drawn) 29.6%
COc1ccc(/C=C(\C#N)c2c[nH]c3ccccc23)cc1 -6.22%
O=C(Nc1ccccc1F)c1ccccc1-c1ccccc1 -8.17%
CCOC(=O)c1c(-c2ccccc2)oc2ccc(OCC(N)=O)cc12 61.5%
CC(/C=N/NC(=O)c1ccncc1)=C\c1ccco1 -2.2%
COc1cc(C(=S)N2CCOCC2)cc(OC)c1OC(=O)c1ccc([N+](=O)[O-])cc1[N+](=O)[O-] -8.5% [at 1.91 µM]
C/C(=N\NC(=O)Cc1ccc(Br)cc1)c1cccnc1 19.1%
Cc1nn(Cc2ccccc2)c(C)c1NS(=O)(=O)c1ccccc1 23.2%
COCC(C)n1c(C)cc(C(=O)CSc2cc(C)c3ccccc3n2)c1C (stereo not drawn) -19.8%
O=C(c1ccc(CS(=O)(=O)c2ccccc2)o1)N1CCN(c2ccccc2)CC1 18.4%
O=C(Nc1ccccc1F)c1ccc2c(c1)OCO2 -29.1%
CCOC(=O)c1sc2nc(C)[nH]c(=O)c2c1C 18.3%
CC(C(=O)Nc1ccc(O)c(C(=O)O)c1)N1C(=O)/C(=C/c2cccs2)SC1=S (stereo not drawn) -1.15%
CC(=O)CCC(=O)c1ccc2ccccc2c1 20.3%
N#C/C=C/N1CCN(Cc2ccc3c(c2)OCO3)CC1 1.29%
CCC(C)N1CC(=O)N2Cc3[nH]c4ccccc4c3C[C@H]2C1=O (stereo partly drawn) -15.5%
CN(C)c1ccc(/C=N/Nc2cc(N3CCOCC3)nc(N3CCOCC3)n2)cc1 25.9%
O=C(C1CCN(Cc2ccc(Cl)cc2)CC1)N1CCN(Cc2ccc3c(c2)OCO3)CC1 35.5%
COc1ccc(OC)c(-n2c(-c3ccn[nH]3)n[nH]c2=S)c1 -4.51%
COc1ccc(-c2csc(N3CCN(Cc4ccc5c(c4)OCO5)CC3)n2)cc1 -0.746%
COc1ccc(C(=O)Nc2cc(C)c(NC(=O)c3ccccc3OC)cn2)cc1 -27.9%
C#CC(C)(C)NC(=O)c1cnc(-c2ccccc2)nc1-c1ccccc1 -14.4%
O=C(CN(CC1CCCO1)C(=O)CNS(=O)(=O)c1ccc(Cl)cc1)NCc1ccccc1 (stereo not drawn) 0.565%
NS(=O)(=O)c1cccc(NC(=O)CC23CC4CC(CC(Br)(C4)C2)C3)c1 15.7%
COc1ccc(N2CCN(C(=O)Cn3cnc4sc(C)c(S(=O)(=O)N5CCOCC5)c4c3=O)CC2)cc1 6.53%
C/C(Cc1ccccc1)=N\NC(=O)CNC(=O)c1ccccc1Cl 22.1%
CCN(CC)S(=O)(=O)c1ccc(N2CC(C(=O)NCc3cccnc3)CC2=O)cc1 (stereo not drawn) 28.3%
NC(=O)C(=O)N/N=C/c1ccc([N+](=O)[O-])o1 -19.4% [at 10 µM]
CC(=O)NC(=S)Nc1ccc(NC(=O)c2cccnc2)cc1 28.8%
COc1ccc(CCNS(=O)(=O)c2ccc(Cl)s2)cc1OC -6.22%
CCOC(=O)c1c(NC(=O)c2ccc(Br)o2)sc2c1CCCC2 -18.3%
CC(CC(=O)O)CC(=O)NNC(=O)c1cccc(Br)c1 (stereo not drawn) -2.71%
CCc1ccc(S(=O)(=O)Nc2cc3c(cc2N2CCCCC2)n(C)c(=O)c(=O)n3C)cc1 0.731%
Cc1cc(C)c2c(-c3ccc(F)cc3)c(C#N)c(=O)n(C)c2n1 -20%
CCOC(=O)N1CCC(N2Cc3cccc(C(=O)Nc4ccc(S(=O)(=O)N(CC)CC)cc4)c3C2=O)CC1 -9.07%
O=C(O)/C=C/C(=O)Nc1ccc(F)cc1F 10.8%
COc1cc(S(=O)(=O)N2CCN=C2c2ccccc2)ccc1Cl 4.5%
COC1=C(N2CCOCC2)C(=O)c2ccccc2C1=O 4.55%
O=C(/C=C/c1ccco1)Nc1cccc(-c2nc3ccccc3[nH]2)c1 23.4%
Cc1ccc(/C=N/NC(=O)CNC(=O)COc2ccccc2)o1 14.7%
COc1ccccc1C(=O)OCC(=O)NCCNC(=O)COC(=O)c1ccccc1OC 1.35%
CCOc1ccc2[nH]c(C(=O)N/N=C/c3cccc(OC)c3OC)cc2c1 -15.4%
COCCCN1C(=O)c2ccc(C(=O)OCC(=O)NCc3ccccc3OC)cc2C1=O 35.5%
COc1ccc(Cl)cc1CSc1ncn[nH]1 -20.7%
CSc1ncccc1C(=O)Nc1ccc(C)cn1 7.85%
O=C(NCc1cccc(CNC(=O)Nc2cccc(O)c2)c1)Nc1cccc(O)c1 0.886%
O=C(NCc1ccccn1)Nc1ccc(F)cc1 9%
COc1cccc(C(=O)Nc2nnc(S(=O)(=O)N(C)c3ccccc3)s2)c1 -1.13%
O=C(CO/N=C/c1ccccc1OC(F)F)NC1CCCC1 -1.76%
Oc1cccc(C2c3[nH]c4ccccc4c3CCN2Cc2cnn(-c3ccccc3)c2)c1 (stereo not drawn) 17.3%
CCOC(=O)c1ccccc1NS(=O)(=O)c1c(C)nc2sccn2c1=O 35.7%
COc1ccc(-n2cc(CN(C)Cc3n[nH]c(=O)[nH]3)c(-c3cccc(F)c3)n2)cc1 23%
O=C(NCc1ccccn1)C1CCN(S(=O)(=O)c2ccc(Br)cc2)CC1 -18.1%
COCCOC(=O)c1[nH]c2c(c1C)C(=O)CC(c1ccc(OC)cc1)C2 (stereo not drawn) 30.1%
CCNC(=O)CC1C(=O)N(c2ccc(OC)cc2)C(=O)N1CCOC (stereo not drawn) -1.87%
Cc1c(C)c(C)c(S(=O)(=O)NCCc2ccccn2)c(C)c1C -20.7%
CCCCC(=O)Nc1cc(C)c2c(=O)oc3ccccc3c2n1 3.53%
COc1ccc(N(CC(=O)Nc2cc(OC)ccc2OC)S(=O)(=O)c2c(C)noc2C)cc1 -1.57%
Cc1ccc(CN2CCNC(=O)C2CC(=O)NCc2csc(C(C)C)n2)cc1 (stereo not drawn) -11.2%
Cc1cccc(NC(=O)c2cccc(C(=O)Nc3cccc(C)c3C)n2)c1C -10.9% [at 1.91 µM]
COc1cccc(NC(=O)C(C)Oc2ccccc2)c1 (stereo not drawn) 32.4%
Cc1cc(C)n(-c2cc(Oc3ccccc3)ncn2)n1 1.14%
CC1Cc2ccccc2N1C(=O)c1cc2sccc2n1Cc1ccccc1 (stereo not drawn) 27.1%
CCCc1cc(=O)[nH]c(SCC(=O)N2CCN(S(=O)(=O)c3ccc(C)cc3C)CC2)n1 4.85% [at 10 µM]
NC(=O)C1CCCN(CC(=O)N2CCN(c3ccccc3)CC2)C1 (stereo not drawn) 10%
Cc1cccc(NC(=S)NC23CN4CN(CN(C4)C2)C3)c1 -15.1%
COc1cc(/C=N/Nc2nc3ccccc3s2)ccc1O -23%
COc1ccc(-n2cnc3cc(C(=O)NC4CCCC4)ccc32)cc1 22.4%
CCOC(=O)N1CCN(Cc2nnc(-c3ccccc3Cl)o2)CC1 13.1%
O=c1c(-c2ccccc2Cl)c[nH]n1-c1ccccc1 34.3%
COc1ccc(CCNC(=O)CCNS(=O)(=O)c2cc(Br)cnc2N)cc1OC -3.84%
O=C(C1CC(=O)N(c2ccc(F)cc2)C1)N1CCN(c2ccccc2)CC1 (stereo not drawn) 0.455%
Cc1ccc(C(=O)NCCNC(=O)c2cnccn2)cc1 -10.2%
COc1ccccc1N1CC(O)=C(c2nc3ccccc3s2)C1=N -40.9%
O=C(N/N=C/c1ccc([N+](=O)[O-])cc1)c1c[nH]c2ccccc12 24.6%
COc1ccc(NC(=O)c2cc(-c3cc(OC)c(OC)c(OC)c3)nc3ccccc23)c(OC)c1 32.5%
COc1ccc(-n2c(C)cc(C(=O)CSc3nnc(-c4cccs4)o3)c2C)cc1 -33.4%
CC(OC(=O)c1ccc2ccccc2n1)C(=O)c1ccccc1 (stereo not drawn) 22.8%
COc1ccccc1CNC(=O)c1ccc(N(C)S(=O)(=O)c2ccc(C)cc2)cc1 2.62%
Cc1ccc(-c2ccc(=O)n(Cc3ccc(F)cc3Cl)n2)cc1 -1.89%
CN(Cc1ccccc1)S(=O)(=O)c1nnc(NC(=O)c2ccccc2F)s1 14.3%
Cc1onc(C(=O)Nc2ccc3c(c2)OCO3)c1[N+](=O)[O-] 36.5%
CC(C)Cn1c(=O)c2ccccc2n2c(CCC(=O)NCc3ccccn3)nnc12 -7.08%
COC(CNC(=O)c1ccc2c(c1)ncn2-c1cc(C)cc(C)c1)OC 9.19%
CCOc1ccc2[nH]c(=O)c(CN(CCCO)S(=O)(=O)c3ccc(F)cc3)cc2c1 12.8%
O=C(Oc1ccc(-c2nc(-c3ccccn3)no2)cc1)c1ccccc1 1.49%

Potency, active:
Cc1cccc(-n2c(C)cc(/C=N\NC(=O)c3cccs3)c2C)c1 10 µM
COc1cccc2cc(C(N)=O)/c(=N\NC(=O)c3ccccc3)oc12 7.08 µM
CCOc1cccc(/C=C/c2ccc3ccccc3n2)c1OC(C)=O 3.98 µM
Oc1ccccc1/C=N/n1c(-c2cccs2)n[nH]c1=S 10 µM
O=C(N/N=C/c1cc([N+](=O)[O-])ccc1O)/C(=C\c1cccs1)NC(=O)c1ccccc1 11.2 µM
COc1cccc(/C=C/c2ccc3ccccc3n2)c1OC(C)=O 2 µM
S=c1[nH]nc(COc2ccccc2)n1-c1ccccc1 3.98 µM
CCC1=NN(C(=O)Cc2ccc([N+](=O)[O-])cc2)C(O)(c2ccc(Br)cc2)C1 (stereo not drawn) 11.2 µM
CSc1cccc(NC(=S)N(C(C)C)C(C)c2ccccn2)c1 (stereo not drawn) 22.4 µM
Cc1ccc(-c2nnc(SCC(=O)N/N=C/c3cccs3)n2-c2ccc(C)cc2)cc1 17.8 µM
COc1ccc(NC(=S)NCC2CCN(c3ccc(OC)cc3)C2)cc1 (stereo not drawn) 3.16 µM
Cc1cccc(N=C2NC(=O)/C(=C/c3cn(C)c4ccccc34)S2)c1 12.6 µM
CC/C(=N\NC(=O)c1ccccc1Cl)c1ccc(Br)s1 11.2 µM
Oc1ccc(Br)cc1C=Nc1ccc2[nH]ncc2c1 11.2 µM
OCCCN1c2ccccc2Nc2nnc(-c3ccccc3)cc21 10 µM
CCC(O)CNc1nc(-n2nc(C)cc2C)nc2sc3c(c12)CC(C)(C)OC3 (stereo not drawn) 1.58 µM
S=C(NCCC1=CCCCC1)Nc1ccccc1 1.78 µM
CC(NC(=S)Nc1ccccc1)C(c1cccs1)N1CCOCC1 (stereo not drawn) 11.2 µM
Cc1cc(N=Nc2ccc3ccccc3c2)ccc1O 11.2 µM
CC1(C)C2CCC1(C)C(OC(=O)CCn1ccnc1)C2 (stereo not drawn) 11.2 µM
COC(=O)c1ccccc1NC(=S)NC(=O)c1ccccc1F 12.6 µM
